Activity calls are given as the source filed them. The rule behind the calls is not given here.

Chain of Pantothenate synthetase (Mycobacterium tuberculosis (strain ATCC 25618 / H37Rv)) (P9WIL5 whole entry, looked up): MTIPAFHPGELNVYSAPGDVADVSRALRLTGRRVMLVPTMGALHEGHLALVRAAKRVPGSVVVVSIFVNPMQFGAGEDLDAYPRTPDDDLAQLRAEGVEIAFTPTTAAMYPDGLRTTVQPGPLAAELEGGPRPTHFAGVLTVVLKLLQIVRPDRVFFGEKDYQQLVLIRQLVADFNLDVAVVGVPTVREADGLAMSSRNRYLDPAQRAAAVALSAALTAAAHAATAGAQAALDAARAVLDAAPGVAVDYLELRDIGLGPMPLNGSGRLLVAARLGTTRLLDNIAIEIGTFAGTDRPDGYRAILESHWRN

This assay addresses Pantothenate synthetase (Mycobacterium tuberculosis (strain ATCC 25618 / H37Rv)) (UniProt P9WIL5). The experiment in a line: Recombinant Mtb pantothenate synthetase (PanC) inhibitors, coupled enzyme, confirmatory (AID 375).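 Note: 0% = full reaction with vehicle and 100% = no enzyme background.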 The following applies: coupled enzyme assay; at 10 µM, hits give high values.
The inhibition is how much of the control response was suppressed. For the molecule `CCOc1ccccc1-n1c(SCC(=O)NC(C)CC)nnc1-c1ccoc1C` (stereo not drawn), the inhibition is 0% (inactive).
With `c1ccc(-c2nnc(CN3CCC4(CC3)OCCO4)o2)cc1` the figure was 1% (inactive).
Regarding `Nc1nnc(-c2cc3ccccc3oc2=O)s1`, the inhibition was 8% (inactive).
With `O=C(NCC1CCCCN1)c1cc(OCC(F)(F)F)ccc1OCC(F)(F)F` (stereo not drawn) the figure was 3% (inactive); with `O=C1c2ccccc2NC(c2cccc(F)c2)N1Cc1ccco1` (stereo not drawn), 0% (inactive); with `COCCn1c(-c2ccco2)nc2nc3ccccc3nc21`, 5% (inactive).
On to `C=CCn1c(=S)[nH]c2nc3c(cc2c1=O)COC(C)(C)C3`, for which the inhibition was 16% (inactive).
For `CN(C)CC(C(=O)c1ccccc1)c1ccccc1` (stereo not drawn), the inhibition was 4% (inactive).
With `Cc1cc(Nc2ccc(C(=O)O)cc2)n2nc(C)nc2n1` the figure was 7% (inactive); with `O=C(NC1CCCCC1)c1cc2nc(-c3ccco3)cc(C(F)(F)F)n2n1`, 0% (inactive); with `CCNCc1cc2cc(C)ccc2[nH]c1=O`, 0% (inactive).
In the case of `CCN(c1cccc(C)c1)S(=O)(=O)c1ccc2[nH]c(=O)c(=O)[nH]c2c1` it was 7% (inactive); in that of `Nc1cc(CN2C(=O)c3ccccc3C2=O)cc(Cl)c1O`, 0% (inactive); in that of `O=C(NCCCN1CCN(CCCNC(=O)c2ccc(F)cc2)CC1)c1ccc(F)cc1`, 0% (inactive).
On to `CN(C)C(=O)Oc1ccc[n+](C)c1`, for which the inhibition was 4% (inactive).
Consider `O=C1CC(c2ccco2)CC(O)=C1C=NCCN1CCNCC1` (stereo not drawn), for which the inhibition was 0% (inactive).
For the molecule `COC(=O)c1ccc(-n2nnnc2SCc2nn[nH]n2)cc1`, the inhibition is 0% (inactive).
For `O=C(CSc1nnc(-c2ccccc2Cl)n1Cc1ccco1)Nc1ccc2c(c1)OCCO2`, the inhibition is 2% (inactive).
In the case of `Cc1ccc(S(=O)(=O)N[C@@H](C)C(=O)N2CCC(C(=O)N3CCC[C@H]3C(=O)O)CC2)cc1` it was 0% (inactive); in that of `CC(C)CNC(=O)c1ccccc1NC(=O)c1ccc(CN2CCOCC2)cc1`, 3% (inactive); in that of `COc1ccc(CCNc2oc(COc3ccc(F)cc3)nc2C#N)cc1`, 0% (inactive).
With `CCOC(=O)C1CCN(CC(=O)c2c(C)[nH]c3ccccc23)CC1` the figure was 1% (inactive); with `COC(=O)COc1ccc(C(=O)OC)cc1`, 2% (inactive).

The record behind these values is PubChem BioAssay.
